What is called IC50 is the concentration needed to halve the response being measured. Usually inhibition stands for the change of the read-out against control, counted positive when it falls.

Experimental findings from PubChem BioAssay AID624351 (Southern Research Specialized Biocontainment Screening …, 2012) are described below.

The campaign covered roughly 2,400 compounds. About 1,400 (58%) were called active. The set was probably picked from earlier hits. This is one part of the list. Values without a mark were called inactive.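 The calls were made as follows: active = inhibition of 30% or more at any tested dose; inconclusive = primary hits over the limit that were never retested; inactive = the rest.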

The nature of this assay: coupled detection enzyme interference, dose response, artefact control for MgcRacGAP inhibitor project, biochemical, coupled enzyme counter-screen (AID 624351).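 Also: signal is the ADP detection kit reading of free GDP without any GAP enzyme.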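 As to inhibition: 0% = median positive control wells and 100% = median negative control wells.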 The note with it: ADP Hunter coupled enzyme counter-screen, fluorescence, no MgcRacGAP; series mostly up to 80 µM; inhibition: at the top concentration. For orientation: Counterscreens check selectivity or assay interference.
With `COc1ccc(/C=N/N2CCN(C)CC2)cc1O`, the IC50 is 42.6 µM (active).

Take `O=C(O)CCCNC(=O)/C=C/c1ccco1`: the “inhibition” value is -3.21%.

In the case of `COc1ccc(Nc2ccccc2)c(C)c1`, the IC50 was 37.4 µM (active).

Regarding `C/C(=N\Nc1cccc2cccnc12)c1ccc[nH]1`, the “inhibition” value was 20.1%.

For `CCN1CCN(C(=S)NCC2CCCO2)CC1` (stereo unspecified), the “inhibition” value is 14.7%.

Turning to `c1ccc(OCCCN2CCCC2)cc1`, the “inhibition” value is 19.4%.

Take `COc1cc(/C=N/NC(=O)C2=NNC(=O)C2C)ccc1O` (stereo unspecified): the IC50 was 74.7 µM (active).

With `COc1ccc(CN(C)CC(=O)Nc2ccc(Cl)cc2C(F)(F)F)c(OC)c1`, the “inhibition” value was 15.9%.

On to `CN1CCN(C(=O)c2sc(=S)n(-c3ccccc3)c2N)CC1`, for which the “inhibition” value was 0.54%.

With `O=C(/C=C/c1ccc([N+](=O)[O-])cc1)/C=C/c1ccco1`, the “inhibition” value is -25.6%.

As for `O=C(c1c(Cl)cccc1Cl)N1CCN(c2cccc3[nH]ccc23)CC1`, the IC50 was 50.9 µM (active).

`COc1cc(/C=C2\SC(=Nc3ccc(Cl)c(C(=O)O)c3)NC2=O)c(Br)c(Br)c1O`: the IC50 was 37.5 µM (active).

For `CN(c1ccc(O)cc1)c1nc(-c2ccccc2)cs1`, the IC50 is 53.7 µM (active).

Regarding `O=C(CCC(=O)Nc1ccc(F)cc1)N/N=C/c1ccc(O)cc1`, the IC50 is 71.3 µM (active).

For `COc1ccc(C(=O)Nc2ccc(N3CCCCCC3)cc2)cc1S(=O)(=O)N1CCOCC1`, the “inhibition” value was 24.4%.

Regarding `COc1cccc2c1C(=O)c1c(O)c3c(c(O)c1C2=O)C[C@@](O)(C(=O)CO)C[C@@H]3OC1CC(N)C(O)C(C)O1` (stereo partly specified), the “inhibition” value is 10.3%.

For the compound `Cc1cc(O)ccc1NC(=O)c1ccccc1`, the IC50 is 71 µM (active).

On to `CCCCOc1ccc(NC(=O)CN2CCN(CC)CC2)cc1`, for which the “inhibition” value was 29.1%.

Regarding `COC(=O)c1[nH]c2cc(OC)c(OC)cc2c1NC(=O)Oc1ccccc1`, the IC50 is 19.5 µM (active).

Regarding `COc1ccc(O)c(C(c2c(C)[nH][nH]c2=O)c2c(C)[nH][nH]c2=O)c1`, the “inhibition” value was -23.8%.

As to `CN(C)/N=C/c1ccc(OC(=O)c2cccc([N+](=O)[O-])c2)cc1`, the “inhibition” value is -2.18%.

With `CC(C)N(CCNCC(O)COc1ccc(C(C)(C)c2ccccc2)cc1)C(C)C` (stereo unspecified), the “inhibition” value is 17.9%.

For `COc1cccc(/C=N/n2c(-c3n[nH]c4c3CCC4)n[nH]c2=S)c1O`, the IC50 was 54.6 µM (active).

`CCC(=O)NC1=C(Cl)C(=O)C(NC(=O)CC)=C(Cl)C1=O`: the “inhibition” value was 4.18%.

In the case of `CC(=O)N1CCN(c2ccc(NCc3cccs3)cc2)CC1`, the IC50 is 14.7 µM (active).

Take `CN1C(=O)C2C(c3ccc(N(C)C)cc3)=NN(Cc3ccccc3)C2C1=O` (stereo unspecified): the IC50 was 46.5 µM (active).

`Cc1cc(-c2ccccc2)nc(N/N=C/c2ccc(O)cc2O)n1`: the IC50 is 61.3 µM (active).

As for `NS(=O)(=O)c1ccc(CCNCC(=O)N2CCC(Cc3ccccc3)CC2)cc1`, the “inhibition” value was 11.3%.

Consider `CC1=NN(C(N)=S)C(=O)C1N=Nc1ccc(O)cc1` (stereo unspecified), for which the IC50 was 19.5 µM (active).

Consider `CC(=O)N1CCN(c2ccc(NCc3ccco3)cc2)CC1`, for which the IC50 is 13.1 µM (active).

`N#CC1=C(S)N(c2ccc(F)cc2)C(c2ccco2)NC1=O` (stereo unspecified): the “inhibition” value is -0.4%.

Consider `Nc1cccc2c(O)cc(S(=O)(=O)O)cc12`, for which the “inhibition” value was 15.9%.

For `COC(=O)c1ccc2c(c1)C(C)(C)C(/C=C/c1ccccc1O)=[N+]2C`, the “inhibition” value is 23.1%.

On to `CC(C)n1cc(/C=N/Nc2ccc(Cl)c(C(=O)O)c2)c2ccccc21`, for which the “inhibition” value is 26%.

On to `Nc1ccc(N2CCN(c3cccc(Cl)c3)CC2)cc1`, for which the IC50 was 18.6 µM (active).

With `CC(C)(c1ccccc1)c1ccc(OCC(O)CNC2CCN(Cc3ccccc3)CC2)cc1` (stereo unspecified), the “inhibition” value is 27.9%.

On to `COc1ccc(NC(=S)Nc2cccc3ccccc23)cc1OC`, for which the “inhibition” value is 27.8%.

Take `CC1(C)CNc2cc(N)ccc2S1`: the concentration for half-maximal inhibition (IC50) was 26.6 µM (active).

`CCCCNCC#CCOc1cc(C)ccc1C(C)C`: the “inhibition” value was 13.2%.

`CN(C)c1ccc(Nc2ccc([N+](=O)[O-])cn2)cc1`: the IC50 is 70.9 µM (active).

On to `Nc1ccc(C(=O)c2ccc3c(c2)OCCO3)cc1N`, for which the IC50 is 24.2 µM (active).

For `COc1cc(N)c2ncccc2c1OC`, the IC50 was 63.8 µM (active).

`Cc1ccc(S(=O)(=O)Nc2nsc(N)n2)cc1`: the “inhibition” value was 4.63%.

Consider `COc1ccc(-c2ccc(CCC(=O)O)n2-c2ccc(O)cc2)cc1`, for which the “inhibition” value was 11.4%.

Turning to `COc1ccc(N2CCC(CNC(=O)Nc3ccc(C)c(C)c3)C2)cc1` (stereo unspecified), the “inhibition” value is 10.1%.

Turning to `Cc1ccc(COC(=O)Cc2coc3cc(O)ccc23)cc1`, the IC50 was 28.9 µM (active).

On to `O=c1c2ccc(F)cc2sn1-c1ccccc1`, for which the “inhibition” value is 22.8%.

Turning to `CCOC(=O)Nc1ccc(OC(=O)Oc2ccc(NC(=O)OCC)cc2)cc1`, the IC50 was 41.3 µM (active).

Take `COc1cc(/C=N/NC(=O)c2cc(-c3ccccc3OC(C)C)nc3ccccc23)ccc1O`: the “inhibition” value was 29.6%.

Consider `C/C(CC(=O)Nc1ccc(N(C)C)cc1)=N\NC(=O)c1ccncc1`, for which the IC50 is 74.6 µM (active).

For `CCN(CC)c1ccc(/C=N/N2CCOCC2)cc1`, the IC50 is 40.3 µM (active).

As to `CCOc1ccc(CNC2CCCc3ccccc32)cc1` (stereo unspecified), the “inhibition” value is 16.4%.

Regarding `Cc1cc(C)c2c(=N)c3ccccc3n(CCCCCCCCn3c4ccccc4c(=N)c4c(C)cc(C)nc43)c2n1`, the “inhibition” value was 25.6%.

For the compound `CN=c1scc(C)n1/N=C/c1cc(Br)c(O)c(Br)c1`, the IC50 is 69.6 µM (active).

With `CCOc1cc(/C=N/NC(=O)Nc2ccccc2)ccc1O`, the IC50 is 33 µM (active).

Turning to `COc1ccc(OC)c(CN2CCN(Cc3ccc(OC)c(OC)c3OC)CC2)c1`, the “inhibition” value was 28.4%.
